Screening data (PubChem)
S2 tox = reduces viability in counter-screen for ATXN expression inhibitors. S2 cells (HEK-293 line with an ATXN2-luciferase reporter) viability, CellTiter-Fluor protease fluorescence, 24 h. Potency, µM (series often up to 56.7 µM), hits mostly cytotoxic. 400,000 compounds, 0.49% hits; note: nearly all actives have a fitted effect of over 40% in size
TGFb inhibitor = inhibitors of TGF-b signaling. HepG2 CAGA-GFP TGF-b/SMAD3 reporter, GFP fluorescence, 18 h; TGF-beta stimulated, 500 pg/mL final. Potency, µM (doses to about 46.1 µM), inactives show at the highest dose activity, negative = inhibition, most hits filed as inhibitors. 410,000 compounds, 1.2% hits. AID 588855; note: % is set by controls: 0 for no effect and ±100 for the full control effect; nearly all actives have a fitted effect of over 65% in size
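HEPG2 CAGA-GFP, 1000 cells/well; 2 h settle, 37 C; cpd via pin tool; TGF-b 500 pg/mL final; 18 h, 37 C; GFP imaging ex488/em500-530; %Activity normalised to -TGF-b and +DMSO controls; CRC fit, curve class.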
HepG2 viability = kills HepG2 cells in TGF-b inhibitor counter-screen; HepG2 CAGA-GFP viability, ATP luminescence, 18 h; Potency, µM (doses to about 46.1 µM), for the others: at the top dose activity change, negative = cytotoxicity, usual class: cytotoxic; 410,000 compounds, 0.76% hits; AID 588856
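CellTiter-Glo luminescence gave cytotoxicity after 18 hours at 37 degrees C. The cells were HepG2 CAGA-GFP in 1% FBS DMEM, stimulated with 500 pg/mL TGF-beta after compound addition. %Activity was normalised to no-cell wells (complete cell-killing) and DMSO (no toxicity), and curves were fitted and classified.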
Nrf2 block = inhibitors of Nrf2 signaling | A549 ARE-Fluc reporter, luciferase luminescence, 18-24 h | Potency, µM (highest dose often 46 µM), for inactives: top-dose activity change, negative = inhibition, actives largely listed as inhibitors | 360,000 compounds, 2.1% hits | AID 504444; note: % is set by controls: 0 for no effect and ±100 for the full control effect; nearly all actives have a fitted effect of over 60% in size
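Nrf2 activity is the BugLite luminescence, read 15 min after reagent at room temperature, following CellTiter-Fluor cytotoxicity readout (30 min, 37C). Compound titrations were applied for 18-24 h to 5000 A549 ARE_Fluc cells/well in 5% FBS OPTI-MEM.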
A549 viability = kills or reduces viability of A549 cells in Nrf2 counter-screen; 390,000 compounds, 0.16% hits; A549 ARE-Fluc cells, CellTiter-Fluor viability, 18-24 h; Potency, µM (highest dose often 46 µM), for the others: at the highest dose activity change, negative = cytotoxicity, hits mostly inhibitors; AID 504648; note: % is set by controls: 0 for no effect and ±100 for the full control effect
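A549 ARE_Fluc cells in 5% FBS OPTI-MEM were exposed to compounds in concentration-response for 18-24 h at 37 deg C. Viability was read by CellTiter-Fluor fluorescence (Ex 405/Em 525) after 30 min, before the luciferase read.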
ATXN2 expr inh = ATXN2 expression inhibition. HEK-293 ATXN2-luciferase reporter, luminescence, 24 h. Potency, µM (series often up to 57 µM), for inactives: top-dose activity change, negative = inhibition, hits mostly inhibitors. 360,000 compounds, 0.72% hits. AID 1745845; note: % is set by controls: 0 for no effect and ±100 for the full control effect; nearly all actives have a fitted effect of over 55% in size
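ATXN2-luciferase reporter cells (luciferase flanked by upstream and downstream ATXN2 gene portions) were treated 24 h at 37 °C with compounds at up to 57 uM. SteadyGlo luminescence gave expression; GF-AFC fluorescence gave viability.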
* = called active by the depositor; i = inactive; ? = inconclusive; · = no result shown; ! = not active in a repeat; [ ] = remark or other dose. An excerpt weighted towards active compounds, which were near 3.8% of everything screened. Calls come from the whole dose curve; as a rule, active = well fitted curve in the direction sought with a large enough effect; inconclusive = small, poorly fitted or top-dose-only effect, or another doubt; inactive = no such curve, though single readings can be large; an effect the other way counts as inactive or inconclusive. Potency is the fitted concentration of half-maximal effect.

SMILES	S2 tox	TGFb inhibitor	HepG2 viability	Nrf2 block	A549 viability	ATXN2 expr inh
O=C(CSc1ccccn1)Nc1nonc1[N+](=O)[O-]	13µM*	11µM*	13µM*	?	-3%	·
Cn1c(=O)c2c(nc(CN3CCOCC3)n2CCCO)n(C)c1=O	?	1%	-3%	1%	-8%	?
Cc1onc(-c2ccccc2)c1C(=O)Nc1nnc(C(C)C)s1	i	-1%	-2%	-1%	-1%	1%
c1cc2c(cc1C1=NNC(=NC3CC3)SC1)OCCO2	?	?	-78%	2.3µM*	3%	·
NC(=O)COC(=O)c1ccc(Cl)c(S(=O)(=O)N(Cc2ccccc2)c2ccc(Cl)cc2)c1	i	16µM*	1%	-2%	-6%	8%[11.3 µM]
O=C(CSc1nnc(-c2ccccc2F)n1C1CC1)Nc1cccnc1Cl	i	-11%	-10%	?	8%	-2%
O=S(=O)(NCc1ccncc1)c1ccc(S(=O)(=O)NCC2CCCO2)cc1 (centres undefined)	i	-16%	1%	9.2µM*	-4%	-21%
Cc1csc2c(N3CCN(C(=O)Nc4ccc(OC(F)(F)F)cc4)CC3)ncnc12	i	?	-11%	21µM*	-19%	-28%
CN1CCN(C(=O)Nc2cccc(-c3ccccc3)c2)CC1	i	-3%	-28%	1%	4%	-14%
Cc1ccc(NC(=O)C2CCN(S(=O)(=O)c3ccc4[nH]c5c(c4c3)CCCCC5)CC2)cc1	·	?	5%	?	-7%	·
Cc1[nH]c2ccccc2c1/C=C/c1cc[n+](C)cc1	i	92%	0%	2.1µM*	8.2µM*	-15%
C=CCC[C@H](Cc1ccc(F)cc1)C(=O)OC[C@@H](NC(=O)[C@@H](CC=C)CC(=O)N(CCO)Cc1ccccc1)C(C)(C)C	20µM*	?	-6%	3.3µM*	6.5µM*	?
Nc1ccccc1-c1nnc(SCC(=O)Nc2ccccc2OC(F)F)[nH]c1=O	i	8%	10%	11%	-3%	7%
CSc1ccc(CNC(=O)C2CCCN(S(=O)(=O)N(C)c3ccc(F)cc3)C2)cc1 (centres undefined)	·	4.5µM*	-22%	?	-17%	·
CCC1Sc2ccc(S(=O)(=O)CCC(=O)Nc3ccc(NC(C)=O)cc3)cc2NC1=O (centres undefined)	i	0%	-1%	11%	2%	12%
Cc1c(NC(=O)c2cnn3c2NC(c2ccco2)CC3C(F)(F)F)c(=O)n(-c2ccccc2)n1C (centres undefined)	i	-3%	-2%	·	1%	-10%
Fc1ccc(CNc2cc(-c3ccccc3)nc3nncn23)cc1	i	-13%	-20%	-17%	-3%	-38%
CCOc1cc(CNc2ccc(O)cc2)cc(Br)c1OCc1ccccc1F	?	?	-102%	?	-14%	?
c1ccc(CCNc2ncnc3sccc23)nc1	i	-19%	-41%	8.2µM*	?	·
COc1ccccc1NC(=O)N1CCN(c2ccc3nnc(-c4ccc(F)cc4)n3n2)CC1	·	?	-21%	9.2µM*	-9%	18µM*!
CN1CCCC(n2nc(Cc3ccc(Cl)cc3)c3ccccc3c2=O)CC1 (centres undefined)	32µM*!	-1%	-41%	14%	?	35µM*!
CCCOCc1cc(CN2CCN(c3ccccc3OC)CC2)c(O)c2ncccc12	·	2µM*	11µM*	?	5%	·
C#CCOCCOCCOCCNc1nc(N2CCN(C(=O)CCCCCCCCCCNC(=O)[C@H](CCCCN)n3cc(CCCC(=O)O)nn3)CC2)nc(N2CCN(C(=O)CCCCCCCCCCNC(=O)[C@H](CCCN=C(N)N)n3cc(C[C@@H](C)CC)nn3)CC2)n1	28µM*	?	-100%	?	-28%	?
COc1ccc2sc(-c3ccccc3OC)c(-c3ccc(OCCN4CCOCC4)cc3)c2c1	i	-2%	1%	-7%	6%	-6%
O=C(Nc1nnc(C2CC2)o1)c1ccc(S(=O)(=O)N2CCCc3ccccc32)cc1	?	?	-6%	10µM*	-18%	16µM*
SMILES	S2 tox	TGFb inhibitor	HepG2 viability	Nrf2 block	A549 viability	ATXN2 expr inh
O=C1c2ccccc2CCCC12N=NCC2c1cccc2ccccc12 (centres undefined)	i	-4%	-28%	16µM*	-4%	?
CCN1CCCC1CNC(=O)C1CCN(Cc2nc(-c3cccc(Br)c3)oc2C)CC1 (centres undefined)	i	-1%	-112%	-3%	?	?
CCc1cccc(-n2nnc(-c3nsc(NC(=O)c4cccs4)n3)c2C)c1	·	?	16µM*	?	8%	·
Cc1cccc(Nc2nc(N)c([N+](=O)[O-])c(N3CC(C)CC(C)C3)n2)c1 (centres undefined)	?	?	11µM*	16µM*	21µM*	-16%
C=CCn1cccc(/C=C/C(=O)c2ccc(C(C)(C)C)cc2)c1=S	·	?	-108%	?	?	25µM*
O=C1NC[C@H](Cc2ccc(O)cc2)N(C[C@@H]2CCCN2C[C@H](Cc2ccccc2)N2C[C@H](Cc3ccccc3)N(CC3CCCCCC3)C(=O)C2=O)C1=O	?	·	·	·	·	-11%
O=C(COc1ccccc1Br)Nc1ccc(S(=O)(=O)N2CCCC2)cc1	i	7%	4%	13µM*	-4%	-30%
O=C(c1cccc(Br)c1)N1CCN(S(=O)(=O)N2CCCCC2)CC1	i	-4%	-6%	-20%	0%	-2%
CCOC(=O)N1CCN(c2ccc(S(=O)(=O)N3CCC(C)CC3)cc2[N+](=O)[O-])CC1	?	?	-11%	18µM*	-2%	·
CCCCn1c(CN(Cc2ccccc2)Cc2ccccc2)nc2c1c(=O)n(C)c(=O)n2C	i	16%	-9%	6%	2%	-12%
COc1ccccc1NC(=O)CSc1nc2n[nH]c(C)c2c(=N)n1-c1ccccc1Cl	i	-30%	-16%	13µM*	-10%	?
Cc1cccn2cc(CNS(=O)(=O)c3ccc4ccccc4c3)nc12	i	0%	-25%	13µM*	-7%	0%
O=C(NNC(=O)c1ccncc1)Nc1cccc(C(F)(F)F)c1	i	12%	8%	2%	-5%	-14%
CCc1cc2c(cc3c(=O)n(CC(=O)NC4CCC(C)CC4)nc(CC)n32)s1 (centres undefined)	·	?	2%	?	1%	·
Cc1sc2ncnc(N3CCC(C(=O)Nc4ccc(Cl)cc4Cl)CC3)c2c1C	i	?	-34%	?	-5%	?
Cc1ccc(S(=O)(=O)NC(C)(C)CN2CCC(Cc3ccccc3)CC2)cc1	i	18µM*	-26%	-24%	-5%	-26%
CCc1ccc(-n2c(SCc3ccccc3Cl)nc3[nH]ncc3c2=O)cc1	?	?	-99%	·	1%	?
CCc1nnc(NC(=O)c2ccc(S(=O)(=O)N(C)Cc3ccccc3)cc2)o1	i	-11%	-32%	7.3µM*	-25%	?
